# Laboratory results from PubChem BioAssay (NCI).
# The panel holds about 79,000 compounds, 15% with a hit somewhere; the sample as a whole holds those more often. Unmarked numbers belong to inactive results. Active and inactive are the calls of the source. No stated cut-off is given here; in the data, active means growth inhibition above about 70%; inactive means the rest.
# Experiment: NCI Yeast Anticancer Drug Screen. Data for the bub3 strain (AID 167)
# Settings: S. cerevisiae bub3 mutant strain, at 50.0 µM, hits give high values
# Method in brief: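 Yeast carrying a defined mutation is treated with each compound, and growth is compared with that of vehicle-exposed cells to give inhibition.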
row,SMILES,growth inhibition
1,CC1=C(CCC(C)CO)OC2CC3C4CCC5CC(O)CCC5(C)C4CCC3(C)C12 (stereo not given),-21.1%
2,COC(=O)c1nc(N)nc(C(=O)OC)c1C(=O)c1ccc(Cl)c(Cl)c1,3.2%
3,CNC(=O)OCc1c(COC(=O)NC)c(-c2ccccc2)n(-c2ccccc2)c1C,22.9%
4,C=C(C)COC(=O)COc1ccc(Cl)cc1,3.5%
5,CCCNC(=S)/N=C\c1c(O)c2ccccc2oc1=O,-0.2%
6,CCOC(=O)/C(C)=C1\N=C(c2ccccc2)OC(=NC2CCCCC2)N1C1CCCCC1,-4.55%
7,CCOC(=O)/C(C)=C(/C)Nc1ccccc1,-10.1%
8,O=C(CNC(=O)c1ccccc1)Nc1ccc([N+](=O)[O-])cc1,22.6%
9,Nc1ccc(Nc2c3ccccc3nc3ccccc23)cc1,23.4%
10,CC(C)(N=NC(C)(C)C(=O)NCCO)C(=O)NCCO,2%
11,CC(=O)c1ccc2ccccc2c1,-0.1%
12,Cc1ccc(CSCc2c(CSCc3ccc(C)cc3)c(CSCc3ccc(C)cc3)c(CSCc3ccc(C)cc3)c(CSCc3ccc(C)cc3)c2CSCc2ccc(C)cc2)cc1,1.75%
13,O=C(NO)Oc1cccc2ccccc12,-3.3%
14,O=C1/C(=C/c2ccccc2)N=C2Sc3c(nc[nH]c3=O)N12,10.4%
15,O=c1c(O)c(-c2ccccc2)oc2c(CP(=O)(O)O)cccc12,-2.45%
16,O=C(O)CCC(=O)Nc1ccccc1C(=O)O,5.6%
17,CC(C)OP(=O)(OC(C)C)c1ccc2c(c1)OCCOCCOCCOCCO2,-0.15%
18,O=C(OCC1OC(n2nc(SCc3ccccc3)c(=S)[nH]c2=O)C(OC(=O)c2ccccc2)C1OC(=O)c1ccccc1)c1ccccc1 (stereo not given),-5.7%
19,CCNC(=O)CCN(C(=O)O)S(=O)(=O)c1ccc(NC(=O)c2ccccc2)cc1,-8.7%
20,Cc1ccc(C(C)C)c(OCC2=NCCN2C)c1,-16.1%

row,SMILES,growth inhibition
1,C=C(C(=O)O)C1CC[C@@]2(C)CC(O)CC(=C)C2C1 (stereo not given in full),-2.9%
2,O=C1CCC2=NCc3c(ccc4ccccc34)N12,-12.3%
3,O=c1c(O)c(O)c1=O,9.3%
4,Cc1cc(=O)c2cc(-c3ccccc3)ccc2[nH]1,-1.5%
5,N#Cc1nc(COCc2ccccc2)oc1N,-19.5%
6,COC(=O)c1ccc(/C=C/c2cc(O)ccc2O)cc1,52.5%
7,O=S(=O)(SSS(=O)(=O)c1ccc(Cl)c(Cl)c1)c1ccc(Cl)c(Cl)c1,3.65%
8,CCCCOC(=O)CNC(=O)c1ccc(C)c(OCc2ccccc2)c1[N+](=O)[O-],20.9%
9,COC1C2CC3C4(CCC5C6(C)CCCC53C(C14)N(C)C6)CC21CCC23C4C=C5C6=C(CCC5(CC42)C3O1)C1(C)CC(C6)CN(C)C1 (stereo not given),18.5%
10,O=c1cc(C=Nc2ccc(-c3csc(-c4ccccc4)n3)cc2)[nH]c(=S)[nH]1,96.5% (active)
11,C1OC2OC3OCOC3C2O1 (stereo not given),17%
12,O=C1CCNC(=O)N1,-10.2%
13,CC1(C)NC(=O)N(CCCCCCN2C(=O)NC(C)(C)C2=O)C1=O,-20.2%
14,CC(Br)C(=O)n1c2ccccc2c2ccccc21 (stereo not given),12.2%
15,COC(=O)c1ccc(SCCC(=O)CO)cc1,13%
16,S=C(Nc1ccccc1)Nc1ccc(NC(=S)Nc2ccccc2)cc1,-8.45%
17,NCCCOC12CC3CC(CC(C3)C1)C2,7.6%
18,O=C(CC(=O)Nc1ccccc1)N/N=C/c1cc(N=Nc2ccc(Br)cc2)ccc1O,0.2%
19,CCOC(=O)c1nc(C)oc1C(=O)OCC,-7.3%
20,O=c1oc2c(Cl)cc(Cl)cc2cc1-c1nc2ccccc2[nH]1,14.1%
